Test [1] in a line: antimalarial activity against Dd2 strain (AID 2302;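 active = growth inhibition above 50% at the single 2 µM test dose, taken to imply half-maximal potency below 2 µM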;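 also: 0% = DMSO untreated growth and 100% = chloroquine plus artemisinin killed control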). The conditions noted are these: P. falciparum Dd2 in RBCs, LDH growth readout, 72 h; at 2 µM; hits give high values.
A short description of test [2]: HepG2 cytotoxicity, primary screen, cytotoxicity control for P. falciparum antimalarial project, cell-based, ATP luminescence (AID 2303;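 active = inhibition above 50%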;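 also: 0% = DMSO wells and 100% = digitonin-killed cells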). Particulars: HepG2 viability, 24-48 h, at 10 µM, hits give high values.
Test [3] has as its target L-lactate dehydrogenase (Plasmodium falciparum (isolate CDC / Honduras)) (UniProt Q27743). Put plainly: PfLDH activity inhibition – cell lysate, 3D7 strain, counter-screen for P. falciparum growth inhibition project (AID 2304).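 Also: 0% = vehicle and 100% = reference inhibitor.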 Particulars: P. falciparum 3D7 crude extract, LDH APAD/NBT absorbance; at 2 µM; hits give high values.
Test [4] in a line: inhibition of 3D7 malaria parasite growth – strain 3D7 (AID 2306).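 Also: 0% = DMSO wells and 100% = chloroquine plus artemisinin control wells.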 The conditions noted are these: P. falciparum 3D7 erythrocytic growth, LDH absorbance, 72 h; at 2 µM; hits give high values.
For test [5], the target named is Calcium-dependent protein kinase 1 (Plasmodium falciparum (isolate 3D7)) (UniProt P62344). In words: PfCDPK1 kinase inhibitors, biochemical, TCAMS library (AID 1159585; cut-off not given, nearly all actives have IC50 up to about 0.98 µM;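 also: inhibitors leave more ATP so luminescence rises with inhibition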). Particulars: recombinant PfCDPK1, Kinase-Glo ATP depletion luminescence. Background: Kinase-Glo measures the ATP left after a reaction by luminescence.
Chain of Calcium-dependent protein kinase 1 (Plasmodium falciparum (isolate 3D7)) (P62344 whole entry, looked up): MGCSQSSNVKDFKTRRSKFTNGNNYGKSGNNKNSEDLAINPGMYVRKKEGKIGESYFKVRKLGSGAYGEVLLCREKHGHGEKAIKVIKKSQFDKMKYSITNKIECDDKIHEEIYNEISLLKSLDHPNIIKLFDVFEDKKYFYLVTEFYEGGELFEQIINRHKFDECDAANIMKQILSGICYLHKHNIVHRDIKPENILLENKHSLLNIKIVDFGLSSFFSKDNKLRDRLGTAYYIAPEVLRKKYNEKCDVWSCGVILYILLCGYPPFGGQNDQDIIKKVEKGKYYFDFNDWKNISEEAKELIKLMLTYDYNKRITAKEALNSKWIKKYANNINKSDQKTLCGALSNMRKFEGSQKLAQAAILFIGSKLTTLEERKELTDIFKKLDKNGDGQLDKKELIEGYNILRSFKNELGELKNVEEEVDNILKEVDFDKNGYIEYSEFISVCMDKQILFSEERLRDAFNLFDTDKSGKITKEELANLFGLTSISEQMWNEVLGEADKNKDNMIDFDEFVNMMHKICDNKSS
For test [6], the target named is Plasmodium falciparum protein kinase 6 (PK6, PF3D7_1337100) (UniProt Q8IDW1). In words: PfPK6 kinase inhibitors, biochemical, TCAMS library (AID 1159586). Particulars: recombinant PfPK6, Kinase-Glo ATP depletion luminescence.
Chain of Plasmodium falciparum protein kinase 6 (PK6, PF3D7_1337100) (Q8IDW1 1-305): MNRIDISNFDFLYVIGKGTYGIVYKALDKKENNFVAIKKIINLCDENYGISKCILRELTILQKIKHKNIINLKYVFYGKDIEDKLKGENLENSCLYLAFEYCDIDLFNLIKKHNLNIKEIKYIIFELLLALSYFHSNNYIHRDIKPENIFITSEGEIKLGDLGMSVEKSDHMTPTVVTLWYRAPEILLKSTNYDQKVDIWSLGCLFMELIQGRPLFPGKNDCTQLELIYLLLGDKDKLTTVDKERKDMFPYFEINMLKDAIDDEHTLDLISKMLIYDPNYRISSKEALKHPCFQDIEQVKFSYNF
Test [7] concerns the target Protein kinase 7 (PK7), Plasmodium falciparum 3D7 (PF3D7_0213400) (UniProt Q7YTF7). In words: inhibition of Plasmodium PK7 catalytic activity – biochemical, TCAMS antimalarial set, Kinase-Glo luminescence (AID 1159587). The conditions noted are these: recombinant PfPK7, Kinase-Glo ATP depletion luminescence.
For test [8], the target named is Calcium-dependent protein kinase 4 (Plasmodium falciparum (isolate 3D7)) (UniProt Q8IBS5). In words: PfCDPK4 kinase inhibitors, biochemical, TCAMS library (AID 1159588; cut-off not given, nearly all actives have IC50 up to about 0.91 µM). The conditions noted are these: recombinant PfCDPK4, Kinase-Glo ATP depletion luminescence.
Chain of Calcium-dependent protein kinase 4 (Plasmodium falciparum (isolate 3D7)) (Q8IBS5 whole entry, looked up): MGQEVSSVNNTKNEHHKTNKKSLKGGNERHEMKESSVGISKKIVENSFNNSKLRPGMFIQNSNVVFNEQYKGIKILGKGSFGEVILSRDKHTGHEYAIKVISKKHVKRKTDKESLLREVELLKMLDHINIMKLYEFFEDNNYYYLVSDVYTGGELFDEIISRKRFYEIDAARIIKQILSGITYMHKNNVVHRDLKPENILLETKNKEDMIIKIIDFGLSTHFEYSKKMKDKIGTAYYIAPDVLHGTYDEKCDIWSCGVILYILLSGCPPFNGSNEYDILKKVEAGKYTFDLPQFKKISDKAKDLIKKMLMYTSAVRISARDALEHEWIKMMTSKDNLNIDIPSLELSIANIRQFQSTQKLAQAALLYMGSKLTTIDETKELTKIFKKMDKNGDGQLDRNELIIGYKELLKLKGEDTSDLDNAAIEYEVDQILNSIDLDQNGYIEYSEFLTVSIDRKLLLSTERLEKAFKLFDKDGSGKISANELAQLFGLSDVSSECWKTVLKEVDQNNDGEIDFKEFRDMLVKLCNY

Each structure is given as a SMILES string. A number with no mark means an inactive call. For some of these results: Measured potencies and affinities stand elsewhere. Calls of active or inactive are those of the source. Unless noted, no rule for the calls is given here.

Chain of Protein kinase 7 (PK7), Plasmodium falciparum 3D7 (PF3D7_0213400) (Q7YTF7 1-343): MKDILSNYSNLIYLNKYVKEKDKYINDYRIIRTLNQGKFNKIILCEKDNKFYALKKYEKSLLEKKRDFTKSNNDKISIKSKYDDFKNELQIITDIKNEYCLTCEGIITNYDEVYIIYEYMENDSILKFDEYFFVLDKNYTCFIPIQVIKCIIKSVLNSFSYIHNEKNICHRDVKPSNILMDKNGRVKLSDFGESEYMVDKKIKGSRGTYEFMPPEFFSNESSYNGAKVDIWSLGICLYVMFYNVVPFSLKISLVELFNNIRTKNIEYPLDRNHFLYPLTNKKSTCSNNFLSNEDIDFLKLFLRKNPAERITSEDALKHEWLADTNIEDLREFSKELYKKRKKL
Chain of L-lactate dehydrogenase (Plasmodium falciparum (isolate CDC / Honduras)) (Q27743 whole entry, looked up): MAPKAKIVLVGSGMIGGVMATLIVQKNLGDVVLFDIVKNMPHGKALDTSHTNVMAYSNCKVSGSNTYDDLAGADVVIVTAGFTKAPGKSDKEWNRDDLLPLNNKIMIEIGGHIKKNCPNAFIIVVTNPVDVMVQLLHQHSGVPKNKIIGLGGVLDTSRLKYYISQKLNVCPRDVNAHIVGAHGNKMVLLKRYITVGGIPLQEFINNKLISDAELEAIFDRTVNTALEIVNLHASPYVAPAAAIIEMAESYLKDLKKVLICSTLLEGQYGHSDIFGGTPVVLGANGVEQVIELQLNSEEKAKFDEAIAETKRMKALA

With `COc1ccc(CN(C)CCOc2ccc(NC(=O)c3cccc4c(=O)cc(-c5ccccc5)[nH]c34)cc2)cc1OC`, the figures for the growth inhibition in test [1] and in test [4] were 44% and 98% (active), respectively. Besides, the inhibition in test [2] is 13%; in test [3], -3%. In addition, the result in test [5], in test [6], in test [7] and in test [8] was inactive.
On to `CCCc1cc(OC)c(C[C@H]2c3cc(O)c(Cl)cc3CCN2C)cc1OC`, for which the figures for the growth inhibition in test [1] and in test [4] were 98% (active) and 97% (active), respectively. The inhibition in test [2] was -3%; in test [3], -6%. Also, the outcome in test [5], in test [6], in test [7] and in test [8] was inactive.
On to `COc1ccc2nccc([C@@H](O)CN3CCC(NC(=O)C(c4cc5ccccc5o4)N4CCN(C(c5ccccc5)c5ccccc5)CC4)CC3)c2c1` (stereo not given in full), for which the growth inhibition in test [1] and in test [4] was 100% (active) each time. Further, the inhibition in test [2] was 18%; in test [3] it was -4%. In addition, the result in test [5], in test [6], in test [7] and in test [8] was inactive.
As to `O[C@@H](c1ccccc1)[C@@H]1CN(CCC2C[C@@H]3CC[C@H]2C3)CC[C@@]1(O)c1ccccc1` (stereo not given in full), the growth inhibition in test [1] is 99% (active); in test [4] it was 97% (active). Moreover, the inhibition is -1% in test [2] and -2% in test [3]. Moreover, the outcome in test [5], in test [6], in test [7] and in test [8] was inactive.
As for `NC1CCN(c2nc(NCCCc3ccc(O)cc3)nc(NCc3ccccc3-c3ccccc3)n2)CC1`, the results for the growth inhibition in test [1] and in test [4] were 45% and 102% (active), respectively. The inhibition was 11% in test [2] and 4% in test [3]. In addition, the result in test [5], in test [6], in test [7] and in test [8] was inactive.
`O=C(/C=C/c1ccc(Cl)c(Cl)c1)NCCCCCCN1CCCN(C(=O)Nc2cc(F)cc(F)c2)CC1`: the growth inhibition in test [1] is -1%; in test [4], 99% (active). Also, the inhibition is 25% in test [2] and -6% in test [3]. In addition, the result in test [5], in test [6], in test [7] and in test [8] was inactive.
Turning to `c1cc(CN2CCCCC2)cc(-c2csc(-c3nc4ccccc4[nH]3)c2)c1`, the values for the growth inhibition in test [1] and in test [4] were 16% and 90% (active), respectively. The inhibition is 26% in test [2] and 4% in test [3]. In addition, the outcome in test [5], in test [6], in test [7] and in test [8] was inactive.
On to `COc1ccccc1C1CCN(C2CCC(NC(=O)/C=C/c3cc(C(F)(F)F)cc(C(F)(F)F)c3)CC2)CC1` (stereo not given), for which the growth inhibition in test [1] is 21%; in test [4], 92% (active). For the same compound, the inhibition in test [2] is 31%; in test [3], -4%. Further, the result in test [5], in test [6], in test [7] and in test [8] was inactive.
For `NS(=O)(=O)c1cccc(-c2ccc3ncc(N4CCOCC4)nc3c2)c1`, the results for the growth inhibition in test [1] and in test [4] were 74% (active) and 96% (active), respectively. The values for the inhibition in test [2] and in test [3] were 17% and -4%, respectively. The result in test [5], in test [6], in test [7] and in test [8] was inactive.
As to `CNc1ccc(CNCc2ccc(-c3ccc(-c4nc5ccc(F)cc5[nH]4)cc3)cc2)cc1`, the growth inhibition in test [1] is 95% (active); in test [4], 101% (active). For the same compound, the inhibition in test [2] was 38%; in test [3], -5%. In addition, the result in test [5], in test [6], in test [7] and in test [8] was inactive.
Turning to `CCCCCOc1ccc(C=NNc2nc(-c3ccccc3)cc(=O)[nH]2)cc1`, the growth inhibition was 86% (active) in test [1] and 88% (active) in test [4]. In addition, the values for the inhibition in test [2] and in test [3] were 0% and -2%, respectively. Further, the outcome in test [5], in test [6], in test [7] and in test [8] was inactive.
On to `O=C(NC1CCCCC1)N(Cc1ccc(-c2ccc(CNC3CCCC3)cc2)cc1)C1CCN(Cc2ccccc2)CC1`, for which the growth inhibition is 86% (active) in test [1] and 99% (active) in test [4]. Also, the inhibition is 31% in test [2] and 3% in test [3]. Further, the result in test [5], in test [6], in test [7] and in test [8] was inactive.
`CN(CC(=O)Nc1ccc(F)c(F)c1F)c1ncnc2sc(-c3ccccc3)cc12`: the growth inhibition in test [1] is 34%; in test [4], 95% (active). The inhibition in test [2] is 0%; in test [3] it was 2%. In addition, the outcome in test [5], in test [6], in test [7] and in test [8] was inactive.
As to `CC(C)(C)COC(=O)c1ccc(NC(=O)N[C@@H](Cc2ccc(O)cc2)C(=O)NC2CCN(Cc3ccc(O)cc3)C2)cc1` (stereo not given in full), the figures for the growth inhibition in test [1] and in test [4] were 21% and 94% (active), respectively. Besides, the inhibition is 3% in test [2] and -1% in test [3]. In addition, the outcome in test [5], in test [6], in test [7] and in test [8] was inactive.
Regarding `CCCCc1ccc(CCNCCCCCCNCCc2ccc(O)c(O)c2)cc1`, the growth inhibition in test [1] is -1%; in test [4] it was 100% (active). Also, the values for the inhibition in test [2] and in test [3] were 45% and 5%, respectively. Besides, the result in test [5], in test [6], in test [7] and in test [8] was inactive.
As for `O=C(O[C@@H]1CN[C@H](C#Cc2cc3ncnc(Nc4ccc5c(cnn5Cc5cccc(F)c5)c4)c3s2)C1)N1CCCC1`, the values for the growth inhibition in test [1] and in test [4] were 56% (active) and 86% (active), respectively. Moreover, the inhibition is 9% in test [2] and -3% in test [3]. Moreover, the outcome in test [5], in test [6], in test [7] and in test [8] was inactive.
On to `Cc1cc(C=C(P(=O)(OC(C)C)OC(C)C)P(=O)(OC(C)C)OC(C)C)c2ccccc2c1O`, for which the growth inhibition was 54% (active) in test [1] and 85% (active) in test [4]. In addition, the inhibition in test [2] is 15%; in test [3] it was -6%. Moreover, the result in test [5], in test [6], in test [7] and in test [8] was inactive.
For the compound `NC(N)=Nc1nc(-c2cc(NC(=O)C(F)(F)F)cc([N+](=O)[O-])c2)cs1`, the growth inhibition in test [1] was 51% (active); in test [4] it was 98% (active). Besides, the inhibition is 7% in test [2] and 5% in test [3]. Further, the outcome in test [5], in test [6], in test [7] and in test [8] was inactive.
Turning to `O=C(N[C@@H](Cc1ccccc1)[C@H](O)CNC1CCc2ccccc2C1)c1cc(C2CCCC2)cc(N2CCCC2=O)c1` (stereo not given in full), the growth inhibition in test [1] is 76% (active); in test [4], 99% (active). The inhibition in test [2] is 23%; in test [3], -4%. Moreover, the result in test [5], in test [6], in test [7] and in test [8] was inactive.
`COc1cc2nc(NCc3cccc(CNC(=O)c4ccc(-c5ccc(C(C)=O)cc5)cc4)c3)nc(N)c2cc1OC`: the growth inhibition in test [1] is 72% (active); in test [4], 100% (active). The inhibition is 32% in test [2] and -2% in test [3]. For the same compound, the result in test [5], in test [6], in test [7] and in test [8] was inactive.

One may read the inhibition as the change of the read-out against control, counted positive when it falls.

The values are drawn from PubChem BioAssay.
